Data as given in PubChem BioAssay (EPA / NIEHS).
Inconclusive results are not listed. Activity calls are given as the source filed them. How the source made its calls, unless noted: active means hit-call score of the fitted dose curve at least 0.9, where 1 is the maximum; inactive means score below 0.9.

What was measured:
[1] = target: Cellular tumor antigen p53 (Homo sapiens) (UniProt P04637); assay: TOX21_p53_BLA_p2_ratio: Tox21 HCT-116 p53 Agonism Beta-lactamase Assay, Ratio, Phase 2 (AID 2283592; active means hit-call score of the fitted dose curve at least 0.9, where 1 is the maximum)
In short: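 HCT-116 cells with p53-responsive beta-lactamase reporter, 4000 cells/well, preincubated 5 h, then compound in DMSO (217-fold dilution) for 16 h at 37C. CCF4-AM substrate 2 h at room temperature; 460/530 nm emission ratio fitted upward versus DMSO.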

[2] = target: Cellular tumor antigen p53 (Homo sapiens) (UniProt P04637); assay: TOX21_p53_BLA_p3_ratio: Tox21 HCT-116 p53 Agonism Beta-lactamase Assay, Ratio, Phase 3 (AID 2283596; active means hit-call score of the fitted dose curve at least 0.9, where 1 is the maximum)
In short: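 HCT116 p53-bla cells (4000/well) given compound in DMSO (217-fold dilution) after 5 h, incubated 16 h at 37C. CCF4-AM substrate 2 h at room temperature; 460/530 nm emission ratio, gain fitted against DMSO.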

[3] = target: Cellular tumor antigen p53 (Homo sapiens) (UniProt P04637); assay: TOX21_p53_BLA_p5_ratio: Tox21 HCT-116 p53 Agonism Beta-lactamase Assay, Ratio, Phase 5 (AID 2283599; active means hit-call score of the fitted dose curve at least 0.9, where 1 is the maximum)
In short: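 Beta-lactamase reporter ratio (blue 460 nm over green 530 nm, 405 nm excitation) after 2 h CCF4-AM loading, in HCT-116 cells exposed 16 h at 37 C to compounds pinned at 217-fold dilution. Increases relative to DMSO baseline scored.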

[4] = TOX21_p53_BLA_p5_viability: Viability Assessment in the Tox21 HCT-116 p53 Agonism Beta-lactamase Assay, Phase 5 (AID 2283600; active means hit-call score of the fitted dose curve at least 0.9, where 1 is the maximum)
In short: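 HCT-116 p53 beta-lactamase reporter cells, 4000/well, were exposed to compound (pin transfer, 217-fold dilution) for 16 hours at 37C. Cellular ATP was read by CellTiter-Glo luminescence after 30 min at room temperature.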

[5] = target: Cellular tumor antigen p53 (Homo sapiens) (UniProt P04637); assay: TOX21_p53_BLA_p4_ratio: Tox21 HCT-116 p53 Agonism Beta-lactamase Assay, Ratio, Phase 4 (AID 2283601; active means hit-call score of the fitted dose curve at least 0.9, where 1 is the maximum)
In short: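 Signal is the blue/green (460nm/530nm) ratio of cleaved versus uncleaved CCF4-AM substrate, read after 2 h substrate loading. Cells were HCT116 carrying the p53-responsive beta-lactamase reporter, dosed 16 h at 37C, 5% CO2; CellTiter-Glo measured in parallel.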

[6] = CCTE_Shafer_MEA_dev_firing_rate_mean: CCTE's Neural Network Formation Assay for Mean Firing Rate, Shafer Lab (AID 2284031)
In short: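 Primary rat cortical neurons on 48-well MEA plates, exposed from plating day 0 with dosing renewed on DIV 5 and 9. Mean well firing rate over active electrodes, recorded days 5, 7, 9, 12, summarised as trapezoidal AUC.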

[7] = CCTE_Shafer_MEA_dev_per_burst_spike_percent: CCTE's Neural Network Formation Assay for Percent of Spikes in a Burst, Shafer Lab (AID 2284032);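 further: fitted as a decrease in burst spike percentage below DMSO baseline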
In short: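 Rat primary cortical neurons on 16-electrode MEA wells, dosed from plating day 0 for 12 days with renewal on DIV 5 and 9; spikes-in-bursts percentage averaged over bursting electrodes, collapsed as AUC across days 5, 7, 9, 12; loss direction versus DMSO.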

[8] = CCTE_Shafer_MEA_dev_active_electrodes_number: CCTE's Neural Network Formation Assay for Number of Active Electrodes, Shafer Lab (AID 2284040; active means hit-call score of the fitted dose curve at least 0.9, where 1 is the maximum;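 further: potency for loss of active electrodes versus DMSO so lower counts are hits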)
In short: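 Primary rat cortical neurons on 16-electrode MEA wells, exposed from day 0 through day 12 with compound renewed at DIV 5 and 9 feeds. Active electrodes (mean firing ≥5 spikes/min) counted at DIV 5, 7, 9, 12; trapezoidal AUC across days, loss-of-signal versus DMSO.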

[9] = CCTE_Shafer_MEA_dev_burst_rate: CCTE's Neural Network Formation Assay for Burst Rate, Shafer Lab (AID 2284042)
In short: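 Rat primary cortical cultures on PEI/laminin MEA; compound from plating, re-dosed at DIV 5, 9 media change. Single-electrode bursts/recording length, well mean of active electrodes; AUC over DIV 5–12 recordings; loss-of-signal vs DMSO.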

[10] = CCTE_Shafer_MEA_dev_bursting_electrodes_number: CCTE's Neural Network Formation Assay for Number of Bursting Electrodes, Shafer Lab (AID 2284043; active means hit-call score of the fitted dose curve at least 0.9, where 1 is the maximum;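 further: potency is for loss of bursting electrodes relative to DMSO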)
In short: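 Read-out is the per-well number of electrodes bursting at least once every 2 minutes, recorded on days 5, 7, 9 and 12 and collapsed by trapezoidal area under the curve. Cultures were primary rat cortical neurons on MEA plates, treated continuously from plating.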

[11] = CCTE_Shafer_MEA_dev_per_burst_interspike_interval: CCTE's Neural Network Formation Assay for Burst Interspike Interval, Shafer Lab (AID 2284044);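 further: mean spike spacing inside bursts as AUC over recordings on days 5 7 9 12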
In short: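 Primary rat cortical neurons on 48-well MEA plates, exposed from day 0 through day 12, treatment renewed at DIV 5 and 9. Within-burst interspike interval recorded days 5, 7, 9, 12, well-averaged, summarised as AUC; negative fit versus DMSO.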

[12] = CCTE_Shafer_MEA_dev_burst_duration_mean: CCTE's Neural Network Formation Assay for Mean Burst Duration, Shafer Lab (AID 2284045)
In short: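 Read-out: average first-to-last-spike interval within single-electrode bursts, averaged over bursting electrodes per well, then summarised as area under the curve across days 5, 7, 9 and 12. Developing rat cortical networks were exposed from day 0.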

[13] = CCTE_Shafer_MEA_dev_interburst_interval_mean: CCTE's Neural Network Formation Assay for Mean Interburst Interval, Shafer Lab (AID 2284046);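 further: well-mean interburst interval of bursting electrodes as AUC over four recording days; curve fitted for decrease in interburst interval relative to DMSO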
In short: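 Rat cortical neurons, 1.5 x 10^5 cells/well, 48-well MEA; compound from day 0 through DIV 12, media and treatment renewed DIV 5/9. Recordings DIV 5, 7, 9, 12; well-mean interburst interval → trapezoidal AUC, loss direction vs DMSO.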

[14] = CCTE_Shafer_MEA_dev_inter_network_spike_interval_mean: CCTE's Neural Network Formation Assay for Mean Inter-network Spike Interval, Shafer Lab (AID 2284047)
In short: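 Primary rat cortical neurons on PEI-coated 48-well MEAs (16 electrodes/well) were exposed from plating day 0 to DIV 12, with dosing renewed at DIV 5 and 9. Recordings at DIV 5, 7, 9, 12 were collapsed by trapezoidal AUC, loss-of-signal fit vs DMSO.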

[15] = CCTE_Shafer_MEA_dev_network_spike_number: CCTE's Neural Network Formation Assay for Number of Network Spikes, Shafer Lab (AID 2284048);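 further: synchronized bursts across electrodes counted on days 5 7 9 12 and integrated as AUC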
In short: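 Developing networks of primary rat cortical neurons are treated over 12 days starting at plating, with media and compound fully replaced on DIV 5 and 9. Network spike counts from four recording days are integrated as trapezoidal AUC.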

[16] = CCTE_Shafer_MEA_dev_spike_duration_mean: CCTE's Neural Network Formation Assay for Mean Spike Duration, Shafer Lab (AID 2284051);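 further: mean network spike duration pooled as area under curve over DIV 5 to 12 recordings; potency for a decrease in mean network spike duration versus DMSO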
In short: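 Rat cortical primary cultures, 48-well MEA (16 electrodes/well); compound from plating, renewed DIV 5, 9. Network spike duration (AxIS adaptive detector) recorded DIV 5/7/9/12, combined as trapezoidal AUC; loss direction vs DMSO.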

[17] = CCTE_Shafer_MEA_dev_network_spike_duration_std: CCTE's Neural Network Formation Assay for Standard Deviation of Network Spike Duration, Shafer Lab (AID 2284052);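 further: area under curve of spike duration SD across recording days 5 to 12; hits are decreases in network spike duration SD versus DMSO vehicle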
In short: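 Rat cortical cultures, 1.5 x 10^5 cells/well, exposed continuously from plating to DIV 12 with media/compound renewal at DIV 5, 9. Spontaneous activity recorded DIV 5/7/9/12, AxIS adaptive spike detector; AUC across days; negative direction vs DMSO.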

[18] = CCTE_Shafer_MEA_dev_per_network_spike_spike_number_mean: CCTE's Neural Network Formation Assay for Mean Number of Spikes in a Network Spike, Shafer Lab (AID 2284053)
In short: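 Rat cortical primary cultures on 48-well MEA; compound from day 0, re-dosed with full media change DIV 5, 9. Recorded DIV 5, 7, 9, 12; spikes in 0.05 s window at network-spike peak ÷ total network spikes; AUC; loss vs DMSO.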

[19] = CCTE_Shafer_MEA_dev_per_network_spike_spike_percent: CCTE's Neural Network Formation Assay for Percent of Spikes in a Network Spike, Shafer Lab (AID 2284054)
In short: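 Rat primary cortical cultures, 1.5 x 10^5 cells/well on MEA. Continuous compound exposure d0–12, medium/compound renewed DIV 5, 9. Network-spike spike % (0.05 s peak window), AUC over 4 recordings, DMSO baseline.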

[20] = CCTE_Shafer_MEA_dev_LDH: CCTE's Lactate Dehydrogenase Assay for Cytotoxicity in the Neural Network Formation Assay, Shafer Lab (AID 2284068; active means hit-call score of the fitted dose curve at least 0.9, where 1 is the maximum;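 further: exposure for twelve days from plating with re-dosing on DIV 5 and 9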)
In short: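 Rat cortical primary neurons, MEA culture; dosing day 0–12, full medium plus compound exchange DIV 5, 9. Read-out: LDH enzyme activity, spectrophotometric. DMSO = negative control/baseline; signal loss → cytotoxicity.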

[21] = CCTE_Shafer_MEA_dev_mutual_information_norm: CCTE's Neural Network Formation Assay for Mutual Information Normalization, Shafer Lab (AID 2284091)
In short: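 Developing rat cortical networks on 16-electrode MEA wells are treated throughout formation (DIV 0–12). Shared electrode information is recorded four times, converted to area-under-curve, and fitted for decreases against DMSO vehicle.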

[22] = CCTE_Shafer_MEA_dev_correlation_coefficient_mean: CCTE's Neural Network Formation Assay for Mean Correlation Coefficient, Shafer Lab (AID 2284093)
In short: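 Rat cortical cultures, 1.5 x 10^5 cells/well, dosed from day 0 for 12 days. Spontaneous spikes recorded DIV 5/7/9/12; electrode-pair correlation coefficients averaged, AUC taken. Fit in loss direction vs DMSO.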

[23] = CCTE_Mundy_HCI_Cortical_Synap_Neur_Matur_NeuriteSpotCountPerNeuriteLength: CCTE's Synaptogenesis and Neurite Maturation Assay in rat cortical cells for Neurite Spot Count per Neurite Length, Mundy Lab (AID 2284210)
In short: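 Primary rat cortical neurons, compound exposure DIV 7–12, 288.33 h endpoint. Hoechst, anti-MAP2 and anti-synaptophysin labelling; neurite-associated puncta per neurite length scored by automated imaging relative to DMSO controls.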

[24] = CCTE_Mundy_HCI_Cortical_NOG_NeuriteLength: CCTE's Neurite Outgrowth Assay in rat cortical cells for Neurite Length, Mundy Lab (AID 2284213)
In short: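 Neurite length was read by high-content imaging of βIII-tubulin-labelled neurites in rat primary cortical cultures. Activity was fitted relative to DMSO.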

[25] = CCTE_Mundy_HCI_Cortical_Synap_Neur_Matur_NeuriteLength: CCTE's Synaptogenesis and Neurite Maturation Assay in rat cortical cells for Neurite Length, Mundy Lab (AID 2284214)
In short: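 Rat primary cortical cultures, AraC added DIV 5, dosed DIV 7 through DIV 12 […]. Fixed, MAP2/synaptophysin immunostained with Hoechst; neurite length by high-content imaging, fitted in positive direction versus DMSO.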

[26] = CCTE_Mundy_HCI_Cortical_Synap_Neur_Matur_NeuriteSpotCountPerNeuron: CCTE's Synaptogenesis and Neurite Maturation Assay in rat cortical cells for Neurite Spot Count per Neuron Count, Mundy Lab (AID 2284215)
In short: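 Rat primary cortical cultures given AraC at DIV 5, dosed from DIV 7 to DIV 12 with media change. Fixed, stained for MAP2, synaptophysin and Hoechst; neurite-associated synaptophysin puncta per neuron quantified by high-content imaging versus DMSO.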

[27] = CCTE_Mundy_HCI_Cortical_Synap_Neur_Matur_SynapseCount: CCTE's Synaptogenesis and Neurite Maturation Assay in rat cortical cells for Synapse Count, Mundy Lab (AID 2284218)
In short: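 Rat primary cortical cultures, AraC at DIV 5, chemical dosing DIV 7 to DIV 12 (288.33 h). Fixed cells stained for MAP2, synaptophysin and Hoechst; synapses per neuron counted by high-content imaging, loss of signal versus DMSO.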

[28] = CCTE_Mundy_HCI_hN2_NOG_NeuriteLength: CCTE's Neurite Outgrowth Assay in human hN2 cells for Neurite Length, Mundy Lab (AID 2284220; active means hit-call score of the fitted dose curve at least 0.9, where 1 is the maximum)
In short: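 Plate hNP1-derived neurons, then add chemical 2 h later as a 1/10 dilution. Stain with anti-βIII-tubulin then Alexa Fluor-488 secondary, and image automatically to measure neurite length.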

[29] = CCTE_Mundy_HCI_hN2_NOG_NeuronCount: CCTE's Neurite Outgrowth Assay in human hN2 cells for Neuron Count, Mundy Lab (AID 2284221; active means hit-call score of the fitted dose curve at least 0.9, where 1 is the maximum)
In short: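 Read-out is the number of betaIII-tubulin-positive neurons imaged by automated high-content analysis, with DMSO as negative control.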

[30] = CCTE_Mundy_HCI_Cortical_Synap_Neur_Matur_CellBodySpotCount: CCTE's Synaptogenesis and Neurite Maturation Assay in rat cortical cells for Cell Body Spot Count, Mundy Lab (AID 2284223)
In short: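 Primary rat cortical cultures, AraC added at DIV 5; dosed DIV 7 through DIV 12 […]. Fixed, stained for MAP2 and synaptophysin with Hoechst; cell body-associated synaptophysin puncta per neuron counted by high-content imaging, loss vs DMSO.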

[31] = CCTE_Mundy_HCI_Cortical_NOG_NeuronCount: CCTE's Neurite Outgrowth Assay in rat cortical cells for Neuron Count, Mundy Lab (AID 2284236; active means hit-call score of the fitted dose curve at least 0.9, where 1 is the maximum;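 further: neurons counted by imaging betaIII-tubulin and Hoechst stained cortical cells; cells exposed to compound for about 48 hours before fixation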)
In short: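 Read-out: neuron number by high-content imaging of betaIII-tubulin (Alexa Fluor-488) and Hoechst-labelled rat primary cortical cells.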

[32] = CCTE_Mundy_HCI_hNP1_Casp3_7: CCTE's Caspase-Glo 3/7 Assay in human neuroprogenitor cells for Apoptosis, Mundy Lab (AID 2284240)
In short: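 Apoptosis is scored by activated caspase-3/7 luminescence in WA09-derived neural progenitor cells, measured 26.5 h after chemical dosing. Values represent gain of signal relative to DMSO vehicle.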

Measured: AC50

Cellular tumor antigen p53 (Homo sapiens), sequence (P04637 whole entry, looked up): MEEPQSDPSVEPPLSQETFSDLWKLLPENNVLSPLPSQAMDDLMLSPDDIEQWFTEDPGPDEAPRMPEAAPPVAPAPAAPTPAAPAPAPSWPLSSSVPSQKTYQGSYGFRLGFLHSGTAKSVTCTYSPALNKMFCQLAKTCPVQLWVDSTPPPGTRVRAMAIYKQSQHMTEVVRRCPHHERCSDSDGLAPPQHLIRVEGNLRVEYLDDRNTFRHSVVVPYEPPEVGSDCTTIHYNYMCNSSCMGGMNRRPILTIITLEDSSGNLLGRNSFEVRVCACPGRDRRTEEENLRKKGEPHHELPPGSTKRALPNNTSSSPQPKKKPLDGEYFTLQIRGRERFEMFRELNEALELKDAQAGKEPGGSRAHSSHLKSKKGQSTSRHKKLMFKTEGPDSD

CN1C(=O)CN=C(c2ccccc2)c2cc(Cl)ccc21
active: [7] 3.62 µM | [8] 15 µM | [10] 4.58 µM | [16] 3.06 µM | [19] 15 µM | [32] 23 µM
inactive: [1] | [2] | [3] | [4] | [5] | [6] | [9] | [11] | [12] | [13] | [14] | [15] | [17] | [18] | [20] | [21] | [22] | [23] | [24] | [25] | [26] | [27] | [28] | [29] | [30] | [31]

NCC1(CC(=O)O)CCCCC1
inactive: [1] | [2] | [3] | [5]
